This passage reports INHIBITION results from ChEMBL document CHEMBL4513216, “Probing the Open Global Health Chemical Diversity Library for Multistage-Active Starting Points for Next-Generation Antimalarials” (ACS Infect Dis, 2020).

In all, about 69,000 compounds went through this assay and about 8,600 (12%) showed an effect of 50% or more. The entries come from a sample that favours strong results as a whole.

This test concerns Plasmodium berghei. Description: Screen against P. berghei liver stage (PbLuc), transformed with Luciferase, at 10uM. The test is classed as functional, HepG2. The conditions noted are these: tested at 10 uM.
Regarding `CCN1CC(C(=O)NCCn2cccc2)CC1=O` (centres undefined), the INHIBITION is given as 43.9%.
As for `O=C1CCCc2[nH]c(=O)c(C(=O)N3CCc4ccccc4C3)cc21`, the INHIBITION was 14.1%.
The figure for `O=C(CCn1cccn1)N1C[C@H]2CC[C@@H](C1)N(Cc1ccccn1)C2=O` is 8.47%; for `COc1cccc2c1OCC(C(=O)N(C)CCCc1cnn(C)c1)C2` (centres undefined) it is 40.9%.
Under `COc1cc(CN2CCCC2)ccc1Oc1ncccc1C(F)(F)F` stands 80.3%; under `CCCc1nc(C)cc(NCc2ccc(S(N)(=O)=O)cc2)n1`, 18.5%.
Under `COCCn1ccc2c(C(=O)NCC3CCCO3)cccc21` (centres undefined) stands 23.7%; under `O=C(CCC1CCCO1)NCCCC(=O)Nc1ccc(Cl)cc1` (centres undefined), 36.8%.
For the compound `c1cncc(N2CCO[C@H]3CN(CC4CCOC4)C[C@H]32)c1` (some centres undefined), the INHIBITION came out at 62%.
With `COC[C@]12COC[C@H]1CN(Cc1ccc3c(c1)OCO3)C2`, the INHIBITION came to 35.8%.
The figure for `C=c1ncsc1=C1NC(c2cccc(CN3CCOCC3)c2)=NO1` is 12.6%; for `Cc1cc(C)c(C#N)c(NCCn2cnnc2C(C)C)n1` it is 58.9%.
Under `O=C(C1CCCOC1)N1CCN(CC(F)(F)F)c2ccccc21` (centres undefined) stands 11.3%; under `CN1CCC(Cc2noc(CC3CC3)n2)CC1`, 48.8%; under `CN(CCC#N)C(=O)CN(C1CC1)C1CCc2ccccc21` (centres undefined), -4.15%.
The figure for `CN(C)C(=O)CN1CCC(c2cccc(Cc3ccc(F)cc3)n2)CC1` is 24.4%.
Turning to `Fc1ccc(NCc2ncc[nH]2)cc1Br`, the INHIBITION was determined as 58.1%.
Under `O=C(Nc1cccc(CNCc2cccnc2)c1)C1CCCC1` stands 39.65%; under `Cn1cc(CN2CC[C@H]3OCC[C@@H](C(=O)Nc4cnccn4)[C@@H]3C2)cn1`, 38.5%.
The figure for `c1ccc(NCc2cn3c(n2)CNCC3)nc1` is 42.6%; for `O=C(CN1C=Nc2ccccc2S1(=O)=O)NCc1ccccc1` it is 7.27%; for `Cc1cc(N2CCCC2c2nc(C)cc(CCC(=O)O)n2)ncn1` (centres undefined) it is 9.93%.
Under `Nc1nc2c(c(NC3CCCC3)n1)CCN(C(=O)C1CCOC1)CC2` (centres undefined) stands 97.2%.
Turning to `O=C(C1CC=CC1)N1CCC2(CC1)CNCCO2`, the INHIBITION came out at 29%.
Regarding `CC(O)CN1CCN(C(=O)c2cnn(-c3ccccc3Cl)c2)CC1` (centres undefined), the INHIBITION was determined as 32%.
With `N#Cc1ccc(N2CCC3(CC2)CC(Oc2cccnc2)CO3)cc1` (centres undefined), the INHIBITION amounted to 73.3%.
The figure for `CC1CCN(c2ccc(NC(=O)CCn3cccn3)cc2)CC1` is 11.3%.
The figure for `CC(C)N(C)C(=O)c1ccc(CNc2ncc(C#N)cc2Cl)cc1` is 44.5%.
Under `O=C(N1CCCC1)N1CCC(Nc2ccncn2)CC1` stands 34.1%; under `CCSc1ccc(C(=O)N2CC[C@](O)(CC)[C@H](O)C2)s1`, 53.9%.
Turning to `O=C(Cn1cc(I)cn1)Nc1cccnc1`, the INHIBITION is recorded as 4.74%.
Under `Cc1cc(S(=O)(=O)N2CCCc3cc(Cl)ccc32)sc1C(=O)O` stands -12.5%; under `Cc1nccn1-c1cncc(C2CCCN2Cc2cccnc2)n1` (centres undefined), -22.6%.
Under `Cc1ncsc1CN1C[C@H]2OCC[C@H]2[C@H](C(=O)NCC2CC2)C1` stands 34.4%; under `CN(C(=O)c1ccc(Cl)cc1)C1CCN(c2ccccn2)CC1`, 3.73%.
Under `Cc1cc(Cc2cccc(C(F)(F)F)c2)cc(C2CCCNC2)n1` (centres undefined) stands 80.5%.
Regarding `Cc1nc2ccccc2n1CCNCc1cccc(O)c1`, the INHIBITION is -57.5%.
Under `O=C(Cc1cccc(F)c1)N1CCc2ncnc(NC3CC3)c2CC1` stands 14%.
Under `CNC(=O)[C@H]1C[C@H]2OCC[C@H]2N(CCOc2ccc(Cl)cc2)C1` stands -52.3%; under `COC(C)C(=O)NS(=O)(=O)c1ccc(F)c(C(F)(F)F)c1` (centres undefined), 19.5%.
`CCc1nnc(CN2CCC(N3CCN(CC)C3=O)CC2)o1`: the INHIBITION was found to be -27.8%.
Take `CC(C)n1cnnc1CN(C)C(=O)c1ccccc1-n1cncn1`: the INHIBITION came to 31.7%.
As for `O=C(c1cc(F)cc(F)c1)N1CCC(O)(C(F)(F)F)CC1`, the INHIBITION is 25.4%.
The figure for `CCCN1CCN(Cc2cccc(OC)c2)[C@H]2CS(=O)(=O)C[C@H]21` is 53.2%; for `CC(C)C1CN(S(=O)(=O)N2CCCC2)CCCN1Cc1ccc(F)cc1` (centres undefined) it is 65.3%.
Under `c1cnn(Cc2ccc(CN3CCC4(CCCNC4)C3)cc2)c1` (centres undefined) stands 3.96%; under `CCc1cc(N2CCC(n3cc(C(=O)NC4CC4)nn3)CC2)ncn1`, 89.3%.
The figure for `Fc1cccc(-c2nc(CN3CCCC(Cn4cncn4)C3)co2)c1` (centres undefined) is 11.9%.
For `Cc1cc(CN(C)C(=O)C(c2ccccc2F)N(C)C)ccn1` (centres undefined), the INHIBITION amounted to 30%.
The figure for `Cc1noc([C@H]2COC[C@H]3CN(C(=O)Cc4cccc(F)c4)C[C@H]32)n1` is 38.5%; for `Cc1cccnc1CNCC1(O)CCCN(CC2CCC2)C1=O` (centres undefined) it is 9.96%; for `CCOCC(=O)N1CC[C@H]2O[C@@H](C)C[C@H]2C1` it is 5.44%.
On to `CCCc1noc(C2CC(=O)N(C(C)(C)C)C2)n1` (centres undefined), for which the INHIBITION is reported as 31.9%.
For the compound `Cc1noc(C(C)C)c1C(=O)NCCCN1CCC(C)CC1`, the INHIBITION came to -12.1%.
